According to publication PMC4336329 (PLoS ONE, 2015):
The whole screen tested about 310,000 compounds, of which about 14,000 (4.5%) showed an effect of 50% or more. Effects have a minus sign here. Only a selection was taken, and strong results are over-represented in it overall.

target: human ether-à-go-go-related gene (hERG) potassium channel (human, UniProt Q12809); assay: primary screen, population patch clamp on CHO cells stably expressing hERG; higher = less effect of the substance
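Also: peak tail current of the secondary pulse compared with the same well before compound.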

human ether-à-go-go-related gene (hERG) potassium channel, sequence (Q12809 whole entry, looked up): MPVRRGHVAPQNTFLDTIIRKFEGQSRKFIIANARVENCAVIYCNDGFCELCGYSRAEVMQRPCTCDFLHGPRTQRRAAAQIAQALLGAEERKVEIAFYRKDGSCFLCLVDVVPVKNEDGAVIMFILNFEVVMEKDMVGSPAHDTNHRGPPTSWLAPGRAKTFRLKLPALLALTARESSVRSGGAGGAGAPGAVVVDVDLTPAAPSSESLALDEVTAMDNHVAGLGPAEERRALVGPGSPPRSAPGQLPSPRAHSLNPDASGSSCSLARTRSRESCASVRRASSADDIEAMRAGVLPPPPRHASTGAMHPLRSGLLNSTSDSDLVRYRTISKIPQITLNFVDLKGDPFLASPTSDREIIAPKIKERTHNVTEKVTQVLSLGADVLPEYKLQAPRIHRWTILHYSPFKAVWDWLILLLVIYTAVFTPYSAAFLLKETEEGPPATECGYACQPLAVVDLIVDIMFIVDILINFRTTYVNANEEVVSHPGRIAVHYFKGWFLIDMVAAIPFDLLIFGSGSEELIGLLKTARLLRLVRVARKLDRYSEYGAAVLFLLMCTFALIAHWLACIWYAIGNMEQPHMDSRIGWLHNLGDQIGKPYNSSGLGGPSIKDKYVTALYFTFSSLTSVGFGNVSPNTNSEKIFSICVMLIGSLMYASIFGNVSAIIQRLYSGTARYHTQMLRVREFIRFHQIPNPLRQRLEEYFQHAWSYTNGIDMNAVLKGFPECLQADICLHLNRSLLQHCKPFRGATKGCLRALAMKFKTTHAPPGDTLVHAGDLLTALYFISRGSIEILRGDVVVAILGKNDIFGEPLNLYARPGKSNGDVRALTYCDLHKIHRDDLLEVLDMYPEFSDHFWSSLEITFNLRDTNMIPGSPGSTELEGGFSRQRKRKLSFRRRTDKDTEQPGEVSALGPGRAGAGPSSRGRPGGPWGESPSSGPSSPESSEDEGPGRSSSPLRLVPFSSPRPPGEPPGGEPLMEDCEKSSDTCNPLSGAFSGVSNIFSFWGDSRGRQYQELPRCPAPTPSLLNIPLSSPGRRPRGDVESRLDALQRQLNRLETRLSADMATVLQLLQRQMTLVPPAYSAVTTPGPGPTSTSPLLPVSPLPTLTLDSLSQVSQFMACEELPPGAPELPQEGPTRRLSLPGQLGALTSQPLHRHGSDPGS

SMILES | hERG current change (%, negative = inhibition) at 10uM [%]
Cc1ccc(NC(=O)CN2CCN(C(=O)c3ccco3)CC2)cc1 | -3.01
O=C(CCc1nc2ccccc2c(=O)[nH]1)Nc1nnc(SCc2ccc(F)cc2)s1 | 7.47
C=CCn1c(=O)/c(=C/c2ccc(Cl)cc2)s/c1=C(/C#N)c1nnc2n1CCCCC2 | -43
C=CCNC(=S)N/N=C(\C)c1cccnc1 | 0.787
Cc1ccc(C)c(C(=O)CCC(=O)Nc2cccnc2)c1 | 7.26
O=C(O)C[C@H]1c2cc(C(F)(F)F)ccc2S(=O)(=O)N1C1CCCCC1 | 30.3
O=C(CCNNC(=O)c1ccncc1)NCc1ccccc1 | 9.98
CCN(CC)C(=S)SCC(=O)Nc1ccc(S(N)(=O)=O)cc1 | 3.17
CC(C)c1ccccc1OCCNC(=O)c1cncc(Br)c1 | -60.6
CCOC(=O)C1CCCCN1C(=O)CCc1c(C)nc2cc(-c3ccccc3)nn2c1C (stereo not drawn) | -64.4
CS(=O)(=O)c1ccc(C(=O)NCC2(N3CCCCC3)CCCCC2)cc1 | -11
CCN(CC)c1ccc(NC(=O)CN2CCN(c3ccccn3)CC2)cc1 | -2.86
CN(C)CCCN(C(=O)COc1ccccc1)c1nc2c(Cl)cccc2s1.Cl | -66.9
CCOc1ccc(/C=N/NC(=O)c2ccccc2C)cc1CN1CC2CC(C1)c1cccc(=O)n1C2 (stereo not drawn) | -26.8
CCn1c(SCC(=O)Nc2ccc(C)cc2)nnc1-c1ccccn1 | -59.1
CCCCc1noc2c1/C(=N\O)CC(c1ccccc1)C2 (stereo not drawn) | 7.26
COc1ccc(CN2CCCC(C(=O)c3cccc(OC(C)C)c3)C2)cc1Cn1cccn1 (stereo not drawn) | -69.9
O=C(CN1CCCCC1)N1CCc2ccccc21 | -6
CCN(CC)S(=O)(=O)c1ccc(C(=O)OCCN2C(=O)CCC2=O)cc1 | -7.82
Cc1ccsc1/C=N/NC(=O)CN1CCN(Cc2ccccc2)CC1 | -8.1
O=C(COC(=O)CCC(=O)c1ccc(F)cc1)Nc1ccc2[nH]c(=O)[nH]c2c1 | -3.65
CSCCC(=O)N1CCCC(CO)(CCCc2ccccc2)C1 (stereo not drawn) | -8.88

SMILES | hERG current change (%, negative = inhibition) at 10uM [%]
COc1cc(C(=O)NC(=S)NCc2ccco2)cc(OC)c1OC | 1.74
CC1SC(c2ccccc2)N(CC(O)c2ccc([N+](=O)[O-])cc2)C1=O (stereo not drawn) | -80.6
O=S(N1CCc2ccccc21)C12CC3CC(CC(C3)C1)C2 (stereo not drawn) | -6.09
CN(CCc1cnn(C)c1)Cc1cn(C)nc1-c1ccc2c(c1)OCCO2 | 5.94
Cc1cccc(OCC(=O)N/N=C\c2cc3c(cc2[N+](=O)[O-])OCO3)c1C | -7.82
O=C(N/N=C\c1ccc(COc2ccc([N+](=O)[O-])cc2)o1)c1cccc(Cl)c1 | 4.17
CCn1c(SCC(=O)N/N=C/c2ccccc2OCC(=O)O)nnc1-c1ccccc1 | 5.58
c1ccc(-c2ccc(-c3[nH]ncc3CN3CCC(N4CCSCC4)CC3)cc2)cc1 | -80.7
CN(C)CCCN(C(=O)COc1ccc(Cl)cc1)c1nc2c(F)cccc2s1.Cl | -67.1
CCOC(=O)c1cnc(COc2ccccc2Cl)[nH]c1=O | 16
CC(C)c1ccc(Nc2nnc(SCC(=O)c3nnc(-c4ccccc4)o3)s2)cc1 | 22.2
CCCNc1c(NS(=O)(=O)c2ccc(C)cc2C)c(=O)oc2ccccc12 | -52.2
Cc1cc(=O)oc2c(C)c(OCC(=O)N(C)C)ccc12 | 9.8
O=C1C2CCCN2C(c2ccc(Cl)cc2)N1c1ccccn1 (stereo not drawn) | -3.03
O=C(C[n+]1cc(-c2ccc(Br)cc2)n2c1CCCCC2)c1ccccc1.[Br-] | -9.11
Cc1cc(C)c2nc(N3CCC(C(=O)NCc4cccnc4)CC3)sc2c1 | -79
COc1ccc(OC)c(N2Cc3ccccc3C2)c1 | 12
CCc1cc(C(=O)c2ccc(OC)cc2)c(NC(=O)CN2CCCCC2)s1 | 5
CC1CCN(C(=O)CSc2nnc(-c3ccc(S(=O)(=O)N4CCOCC4)cc3)n2C)CC1 | -4.38
CC1CCCCN1C(=O)COC(=O)C1CCN(S(=O)(=O)c2c(Cl)cccc2Cl)CC1 (stereo not drawn) | -56.4
COc1ccc(NC(=O)CN(C)C(=O)c2ccc(N3CCOCC3)c([N+](=O)[O-])c2)cc1 | -46.3
Cc1ccc2oc(C(=O)N3CCC(C(N)=O)(N4CCCCC4)CC3)c(C)c2c1 | -27

SMILES | hERG current change (%, negative = inhibition) at 10uM [%]
O=C(CCN1CCN(C(=O)c2ccccc2)CC1)c1ccc(Br)cc1 | -29.5
O=C(c1ccco1)N1CCN(Cc2cc(=O)c(OCc3cccc(Cl)c3)co2)CC1 | -74.7
Nc1nc(CN2CCN(Cc3ccccc3)CC2)nc(N2CCCc3ccccc32)n1 | -56.5
Fc1ccc(CNCc2ccco2)cc1 | 11.5
Cc1ccc(S(=O)(=O)NC(CC(=O)NCc2ccco2)c2ccco2)cc1 (stereo not drawn) | -0.749
C=CCN(c1ccccc1)S(=O)(=O)c1cccc(C(=O)Nc2ncccc2O)c1 | 8.35
C/C(=N/NC(=O)c1ccc(Br)o1)C(C)C | -1.43
CCC1CCCCN1S(=O)(=O)c1ccccc1 (stereo not drawn) | -13
COc1ccc2nc(NCc3ccccc3)[nH]c2c1 | -25.4
CN(CCc1ccccc1)Cc1c[nH]c2ccccc12.O=C(O)C(=O)O | -56.7
Cc1nc(N2CCN(C(=O)c3ccco3)CC2)c2c3c(sc2n1)CC(C)CC3 (stereo not drawn) | -63.9
COc1ccc2oc(=O)c(/C(C)=N/Nc3ccccc3)cc2c1 | -2.36
COc1cc2c(cc1OC)CN(CC(=O)Nc1ccc(Cl)cc1Cl)CC2 | -11.7
C=CCn1c(SC2CCOC2=O)nc2scc(C3CC3)c2c1=O (stereo not drawn) | -64.6
CCN(CC)CCCn1c2c(c(SCC(=O)Nc3ccccc3Cl)nc1=O)CCC2 | -55.4
O=C(/C=C/c1ccc(Cl)cc1Cl)N1CCc2ccccc21 | -1.39
CCOC(=O)C(CCCOc1cccc(OC)c1)C(=O)OCC | -14.9
COCCN(C(=O)COC(=O)c1ccccc1Oc1ccccc1)c1c(N)n(Cc2ccccc2)c(=O)[nH]c1=O | -21.6
COc1ccc(C(=O)CSc2nnc(-c3cccs3)n2-c2ccccc2)cc1 | 4.83
CC(CN1CCOCC1)OC(=O)c1ccccc1Cl.Cl (stereo not drawn) | 12
CN(C)C1=NCCN1CCc1cccc(F)c1 | -8.41
Cc1ccc(-c2nnc(-c3ccccc3)c(N3CCOCC3)n2)cc1 | -30

SMILES | hERG current change (%, negative = inhibition) at 10uM [%]
Cc1ccc(C(=O)N/C(=C\c2cccc([N+](=O)[O-])c2)C(=O)OCN2C(=O)c3ccccc3C2=O)cc1 | -11
CCN(CC)CCOC(=O)c1c(C)oc2ccc(OC)cc12.Cl | -36.6
Cc1nc2sc(C(c3ccccc3)N3CCN(C(=O)c4ccco4)CC3)c(O)n2n1 (stereo not drawn) | 8.97
CC(OC(=O)Cn1cnc2c1c(=O)n(C)c(=O)n2C)C(=O)NCc1ccccc1 (stereo not drawn) | 3.36
CN(C)c1ccc(-c2nc3cc(N)ccc3o2)cc1 | 6.31
Cc1cccc2c(C(=O)Nn3cnnc3)cc(-c3ccccc3Cl)nc12 | 25.8
COc1ccc(C2C(C#N)=C(N)OC3=C2C(=O)CC(C)(C)C3)cc1Cn1nc(C)c([N+](=O)[O-])c1C (stereo not drawn) | -50.6
Cc1ccc(S(=O)(=O)N2CCC(c3nnc(SCCN4CCCC4)n3C)CC2)cc1 | 17.7
O=C(CCCCn1c(=O)[nH]c2ccccc2c1=O)NCc1ccc2c(c1)OCO2 | -6.99
CCOc1ccccc1NC(=O)NC1(C(=O)NCC2CCCO2)CCCCC1 (stereo not drawn) | 15
COc1ccc(NC(=S)N2CCCC(c3nc4ccc(C)cc4[nH]3)C2)cc1 (stereo not drawn) | -10.5
COc1ccc(Cl)cc1NC(=O)CCN1C(=O)C2C3C=CC(C4CC34)C2C1=O (stereo not drawn) | -24.4
O=C(NCc1cc([N+](=O)[O-])ccc1O)c1cccc(NS(=O)(=O)c2ccccc2)c1 | 18.3
Oc1cccc(Nc2ncnc3ccccc23)c1 | 3.18
Cn1c(=O)n(Cc2ccccc2)c(=O)c2c1nc1n2CCCN1Cc1ccccc1 | -31.1
Cc1ccc(-c2noc(CCC(=O)Nc3ccccc3N3CCN(C)CC3)n2)cc1 | -33.7
O=C(NCC1CCCO1)c1ccc2c(=O)n(CC3CCCO3)c(SCC(=O)N3CCCC3)nc2c1 (stereo not drawn) | 3.95
O=C(CCS(=O)(=O)c1cccs1)N1CCCC1 | 3.18
Cc1cc(C)cc(N(CC(=O)Nc2ccc(Br)cc2)S(=O)(=O)c2c(C)[nH]c(=O)[nH]c2=O)c1 | -76.4
CCCSc1nnc(CNS(=O)(=O)c2ccc(C)cc2)n1C | 8.4
Cc1cc(OCC(O)CN)ccc1Cl (stereo not drawn) | 8.74
